{"source": "PubChem BioAssay AID485344", "about": "(National Center for Advancing Translational Sciences (NCATS), 2010)", "note": "In all, about 340,000 compounds went through this assay and about 6,900 (2%) were called active. Rule as the data show it: active = inhibition above about 30%; inactive = below that, where a call was filed. Only a selection was taken, and actives are over-represented in it overall.", "data": [{"molecular_target": "D(2) dopamine receptor (Homo sapiens) (UniProt P14416)", "sequence (P14416 whole entry, looked up)": "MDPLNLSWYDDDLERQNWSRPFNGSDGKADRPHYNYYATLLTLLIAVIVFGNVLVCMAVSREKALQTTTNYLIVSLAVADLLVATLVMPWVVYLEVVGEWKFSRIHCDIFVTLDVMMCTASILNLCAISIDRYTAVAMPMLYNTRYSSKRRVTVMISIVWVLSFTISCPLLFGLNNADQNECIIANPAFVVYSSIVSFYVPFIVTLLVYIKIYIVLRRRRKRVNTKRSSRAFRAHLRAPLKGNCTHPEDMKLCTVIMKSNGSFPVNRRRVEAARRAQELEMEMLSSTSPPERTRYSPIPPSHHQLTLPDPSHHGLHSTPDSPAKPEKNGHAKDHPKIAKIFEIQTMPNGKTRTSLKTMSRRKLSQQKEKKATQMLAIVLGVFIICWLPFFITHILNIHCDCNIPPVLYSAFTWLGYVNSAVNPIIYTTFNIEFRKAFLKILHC", "assay": "HTS Assay for Allosteric Antagonists of the Human D2 Dopamine Receptor: Primary Screen for Antagonists; also: 0% is about no effect", "details": "HEK293 TREx D2 cells, calcium flux, dopamine EC80; at 10 µM; stronger effect = higher value", "method_in_brief": "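Tetracycline-induced HEK293 T-REx cells expressing D2 force-coupled to calcium signalling were dye-loaded, exposed to compound for 180 s, then challenged with an EC80 of dopamine; calcium flux was followed kinetically for a further 180 s.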", "values": [{"smiles": "CC(C(=O)Nc1ccc(S(=O)(=O)N2CCCC2)cc1)N(C)Cc1ccc(F)cc1", "note": "(stereo unspecified)", "inhibition": "-65.3% (inactive)"}, {"smiles": "CC(C)(C)C(=O)OCc1nc(-c2ccc(O)c(O)c2)cs1", "inhibition": "93.7% (active)"}, {"smiles": "Cc1ccc2oc(=O)c3cnn(CC(=O)N4CCCCCC4)c3c2c1", "inhibition": "-0.561% (inactive)"}, {"smiles": "Cc1ccccc1-c1cc(C(=O)NCc2cccs2)n(CC2CC(c3cccnc3)=NO2)n1", "note": "(stereo unspecified)", "inhibition": "37.9% (active)"}, {"smiles": "COc1cccc(CC2(CO)CCCN(Cc3nc(-c4cccs4)oc3C)C2)c1", "note": "(stereo unspecified)", "inhibition": "-28.2% (inactive)"}, {"smiles": "CN(Cc1ccccc1)c1nc2c(c(=O)[nH]c(=O)n2C)n1CCSc1nc2ccccc2[nH]1", "inhibition": "29.2% (inactive)"}, {"smiles": "CCOc1ccc(S(=O)(=O)N2CCC(C(=O)OCc3ccc(OC)cc3)CC2)cc1", "inhibition": "5.17% (inactive)"}, {"smiles": "O=C(NCCCn1ccnc1)c1cc(-c2ccccc2)on1", "inhibition": "7.61% (inactive)"}, {"smiles": "Cc1c(NC(=S)NC(=O)CCc2ccccc2)c(=O)n(-c2ccccc2)n1C", "inhibition": "40.2% (active)"}, {"smiles": "Cc1cc(CNC(=O)c2cccc([N+](=O)[O-])c2)c2ccccc2n1", "inhibition": "49.1% (active)"}, {"smiles": "c1ccc2c(c1)OCC(CNc1ncnc3nc[nH]c13)O2", "note": "(stereo unspecified)", "inhibition": "-3.03% (inactive)"}, {"smiles": "CC(=O)Nc1ccc(NC(=O)C(C)OC(=O)C2CC(=O)N(CCc3ccccc3)C2)cc1", "note": "(stereo unspecified)", "inhibition": "-0.386% (inactive)"}, {"smiles": "COc1cccc(N2CC(C(=O)Nc3c(C)cccc3C)CC2=O)c1", "note": "(stereo unspecified)", "inhibition": "-21.9% (inactive)"}, {"smiles": "CC(=O)c1ccc(S(=O)(=O)Nc2ccc(-c3ccc4nncn4n3)cc2)cc1", "inhibition": "12.5% (inactive)"}, {"smiles": "COc1ccccc1C(=O)NC(CCSC)C(=O)NNC(=O)c1csc(N2CCOCC2)n1", "note": "(stereo unspecified)", "inhibition": "6.58% (inactive)"}, {"smiles": "CC1Cc2ccccc2N1C(=O)c1cc2sccc2n1Cc1ccccc1", "note": "(stereo unspecified)", "inhibition": "8.45% (inactive)"}, {"smiles": "Cc1nn(-c2ccccc2)c(Cl)c1C(=O)Nc1ccccc1", "inhibition": "-28.3% (inactive)"}, {"smiles": "Cc1ccsc1C(=O)NC1CCCCC1C", "note": "(stereo unspecified)", "inhibition": "-11.1% (inactive)"}, {"smiles": "COC(=O)CNc1nc(Cl)nc(N2CCC(C)CC2)n1", "inhibition": "35.9% (active)"}, {"smiles": "Cc1ccc(S(=O)(=O)N(C)C)cc1NC(=O)C(C)OC(=O)c1ccc2ccccc2n1", "note": "(stereo unspecified)", "inhibition": "5.2% (inactive)"}, {"smiles": "O=C(Nc1ccc2cn[nH]c2c1)c1ccc(S(=O)(=O)N2CCOCC2)cc1", "inhibition": "30.5% (active)"}, {"smiles": "CN(C)CCn1c2c(c(SCC(=O)NCc3ccccc3)nc1=O)CCC2", "inhibition": "-8.18% (inactive)"}, {"smiles": "S=C(NN=C1CCN(Cc2ccccc2)CC1)NC1CCCCC1", "inhibition": "5.59% (inactive)"}, {"smiles": "O=C(CCCc1ccccc1)NCc1ccccc1", "inhibition": "7.76% (inactive)"}, {"smiles": "COc1ccc(Cl)cc1NC(=O)CN(C)CC(=O)Nc1ccc2c(c1)OCO2", "inhibition": "-18.1% (inactive)"}, {"smiles": "CCCCn1nc(C(=O)Nc2cccc(C(=O)NC3CC3)c2)c2ccccc2c1=O", "inhibition": "-27.4% (inactive)"}]}]}
